Several values for one entry are separate records, joined by “and”; a condition that tells them apart may be missing. Identical values can stand only once. Records with an inconclusive call do not appear. Activity calls are given as the source filed them. Calls follow the shape of the dose curve; as a rule, active = well fitted curve in either direction with a large enough effect; inconclusive = small, poorly fitted or top-dose-only effect; inactive = no such curve, though single readings can be large or run the other way.
Molecular target: Lysosomal alpha-glucosidase (Homo sapiens) (UniProt P10253)
Test: Confirmation of Inhibitors and Activators of Purified Human alpha-Glucosidase Using an Alternate Red Fluorescent Susbtrate
Conditions: purified enzyme, red fluorogenic substrate; series mostly up to 63.4 µM
Procedure, shortened: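 Concentration series tested against 4 nM purified human enzyme, pH 5.0 citrate buffer with Tween-20; 400 uM resorufin glycoside substrate, 20 min room temperature, NaOH/glycine stop. Fluorescence normalized to no-enzyme and full-activity controls; Hill-equation AC50.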

| Compound | Potency |
| --- | --- |
| COc1ccc(C#Cc2cnc(Cl)c3cncnc23)cc1OC | inactive |
| CC(=O)c1ccc(N2CCN(S(=O)(=O)c3ccc4c(c3)CC(=O)N4)CC2)cc1 | 919 nM [inhibitor] (active) and 1.06 µM [inhibitor] (active) and 1.3 µM [inhibitor] (active) |
| CC(=O)c1ccc(N2CCN(S(=O)(=O)c3ccc4c(c3)C(=O)OC4)CC2)cc1 | inactive |
| CCCN1CNc2c(c(=O)[nH]c(=S)n2CCc2c(Cl)cccc2Cl)C1 | 1.12 µM (active) |
| Cc1nc(N=Nc2cc(S(=O)(=O)O)c3cc([N+](=O)[O-])cc(S(=O)(=O)O)c3c2)c(COP(=O)(O)O)c(C=O)c1O | inactive |
| CCCN1CNc2c(c(=O)[nH]c(=S)n2CCc2ccccc2Cl)C1 | 2.51 µM (active) |
| OC[C@H]1NC[C@@H](O)[C@@H]1O | inactive |
| CCCN1CNc2c(c(=O)[nH]c(=S)n2CCc2ccc(C)cc2C)C1 | 2.82 µM (active) |
| CC(=O)c1ccc(N2CCN(S(=O)(=O)c3ccc4c(c3)CCCC(=O)N4)CC2)cc1 | inactive |
| CCCN1CNc2c(c(=O)[nH]c(=S)n2CCc2cccc(C)c2C)C1 | 1.12 µM (active) |
| COc1cc(NS(C)(=O)=O)ccc1Nc1c2ccccc2nc2ccccc12 | inactive |
| O=c1[nH]cc(CCc2ccccc2)c2ncncc12 | inactive |
| CCCN1CNc2c(c(=O)[nH]c(=S)n2CCc2cccc(Cl)c2)C1 | 11.2 µM (active) |
| CCCN1CNc2c(c(=O)[nH]c(=S)n2CCc2ccc(OC)c(OC)c2)C1 | 2 µM (active) |
| COc1ccc(CCn2c3c(c(=O)[nH]c2=S)CN(C)CN3)cc1OC | 7.94 µM (active) |
| CCCN1CNc2c(c(=O)[nH]c(=S)n2CCc2cc(Cl)ccc2Cl)C1 | 0.794 µM (active) |
| CCCN1CNc2c(c(=O)[nH]c(=S)n2CCc2cccs2)C1 | 7.94 µM (active) |
| CC(=O)c1ccc(N2CCN(S(=O)(=O)c3ccc4[nH]c(=O)[nH]c4c3)CC2)cc1 | inactive |
| CCCN1CNc2c(c(=O)[nH]c(=S)n2CCc2cc(C)ccc2C)C1 | 3.16 µM (active) |
| CCCN1CNc2c(c(=O)[nH]c(=S)n2CCc2c(OC)cccc2OC)C1 | 14.1 µM (active) |
| CCCN1CNc2c(c(=O)[nH]c(=S)n2CCc2ccc(OC)cc2OC)C1 | 2.51 µM (active) |
| CC(O)[C@@H](O)[C@H]1CNc2nc(N)[nH]c(=O)c2N1 (stereo partly specified) | inactive |
| O=C1Cc2cc(S(=O)(=O)N3CCNCC3)ccc2N1 | inactive |
| CCCN1CNc2c(c(=O)[nH]c(=S)n2CCc2c(C)cccc2C)C1 | 3.16 µM (active) |
| COc1ccc(C#Cc2c[nH]c(=O)c3cncnc23)cc1OC | inactive |
| CCCN1CNc2c(c(=O)[nH]c(=S)n2CCc2cc(Cl)cc(Cl)c2)C1 | 2 µM (active) |

— PubChem BioAssay AID2110 (National Center for Advancing Translational Sciences (NCATS), 2009)
